Experimental findings from PubChem BioAssay are described below.

Assay [1] deals with Albumin (Bos taurus) (UniProt P02769). Briefly: bovine serum albumin binders on microarray, profiling panel, artefact control for SMM control protein annotation, biochemical, small-molecule microarray, Alexa647 label, 635/667 nm fluorescence (AID 1118).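 Further: score merges 667 nm emission intensity and signal-to-noise per printed compound spot.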 As to conditions: BSA-A647 binding, fluorescence 635 nm, higher = more signal.
Sequence of Albumin (Bos taurus) (P02769 whole entry, looked up): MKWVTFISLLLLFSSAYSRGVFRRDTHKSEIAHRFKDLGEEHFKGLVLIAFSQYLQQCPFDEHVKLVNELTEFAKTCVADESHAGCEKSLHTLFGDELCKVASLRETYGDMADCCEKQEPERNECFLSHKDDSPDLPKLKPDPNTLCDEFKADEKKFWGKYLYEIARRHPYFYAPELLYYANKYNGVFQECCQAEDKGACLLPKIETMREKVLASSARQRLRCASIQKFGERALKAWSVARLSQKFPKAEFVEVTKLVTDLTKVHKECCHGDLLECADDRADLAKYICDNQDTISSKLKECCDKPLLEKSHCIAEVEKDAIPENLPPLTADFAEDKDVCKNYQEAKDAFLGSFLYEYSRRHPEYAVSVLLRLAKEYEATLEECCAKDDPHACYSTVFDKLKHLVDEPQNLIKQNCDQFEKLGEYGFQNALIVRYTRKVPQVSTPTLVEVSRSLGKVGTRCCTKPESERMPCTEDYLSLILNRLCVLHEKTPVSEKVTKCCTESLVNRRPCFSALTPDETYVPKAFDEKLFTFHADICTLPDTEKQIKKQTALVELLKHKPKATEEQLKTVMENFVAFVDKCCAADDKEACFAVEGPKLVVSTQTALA
A short description of assay [2]: small-molecule microarray binders of probe aXIP, primary screen, biochemical, NeuroSMM set, 635/667 nm fluorescence (AID 1119).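 Further: probe is the protein aXip251-270 applied at 1 µg/mL to compound-printed slides; binding of probe to printed compounds measured as 667 nm fluorescence plus signal to noise.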 As to conditions: higher = more signal, called active from +8 up or from −8 down.
Assay [3] in a line: small-molecule binders of probe aNOTCH3, primary screen, biochemical, small-molecule microarray, 635/667 nm fluorescence (AID 1120).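 Further: probe is a biotin-tagged antibody raised against NOTCH3 rather than NOTCH3 protein; score merges spot fluorescence near 667 nm with spot signal to noise.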 The following applies: higher = more signal.
Assay [4] in a line: small-molecule binders of probe aNOTCH2, primary screen, biochemical, small-molecule microarray, 635/667 nm fluorescence (AID 1121).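 Further: score merges feature fluorescence read at 667 nm with its signal to noise.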 The following applies: higher = more signal.
Assay [5] deals with Carbonic anhydrase 2 (Homo sapiens) (UniProt P00918). Put plainly: CAII small-molecule binders, profiling panel, biochemical, small-molecule microarray, Alexa647-labelled CAII (AID 1122). The following applies: CAII-A647 binding fluorescence, higher = more signal.
Assay [6] can be described thus: COS7 lysate on small-molecule microarray, probe aHis, 635 nm (AID 1123).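 Further: z-score combines 667nm fluorescence intensity with signal-to-noise per printed compound spot.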 As to conditions: COS7 cell lysate, fluorescence, higher = more signal.
Assay [7] can be described thus: compound binding in COS7 lysate, probe aLAP1, primary screen, cell lysate, small-molecule microarray (AID 1124).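 Further: lysate comes from COS7 cells expressing LAP1 and is applied at 0.3 µg/mL; score merges spot fluorescence near 667 nm with signal-to-noise over triplicate slides.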 As to conditions: probe aLAP1, fluorescence, higher = more signal.
Assay [8] deals with Sam68 (KHDRBS1). Put plainly: Sam68 small-molecule binders, primary screen, biochemical, small-molecule microarray, 635 nm fluorescence (AID 1125).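 Further: score merges 667 nm channel intensity with signal to noise over triplicate slides.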 As to conditions: small-molecule microarray binding, higher = more signal.
Assay [9] deals with Chordin-like protein 2 (CHRDL2). Briefly: CHRDL2 small-molecule binders, primary screen, biochemical, small-molecule microarray, 635 nm fluorescence (AID 1126).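 Further: printed compound slides probed with Chrdl2 protein at 4 µg/mL for 1 h at 4 C; score merges 667 nm emission intensity with signal to noise over three replicate slides.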 The following applies: small-molecule microarray binding, fluorescence 635 nm; higher = more signal.
For assay [10], the target named is Concanavalin-A (Canavalia ensiformis) (UniProt P02866). Put plainly: ConA small-molecule binders, primary screen, artefact control for SMM control protein annotation, biochemical, small-molecule microarray, Alexa647 label, 635 nm (AID 1127).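 Further: z combines 667 nm emission intensity with signal-to-noise across three replicate slides.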 As to conditions: ConA-A647 binding fluorescence, higher = more signal.
Sequence of Concanavalin-A (Canavalia ensiformis) (P02866 whole entry, looked up): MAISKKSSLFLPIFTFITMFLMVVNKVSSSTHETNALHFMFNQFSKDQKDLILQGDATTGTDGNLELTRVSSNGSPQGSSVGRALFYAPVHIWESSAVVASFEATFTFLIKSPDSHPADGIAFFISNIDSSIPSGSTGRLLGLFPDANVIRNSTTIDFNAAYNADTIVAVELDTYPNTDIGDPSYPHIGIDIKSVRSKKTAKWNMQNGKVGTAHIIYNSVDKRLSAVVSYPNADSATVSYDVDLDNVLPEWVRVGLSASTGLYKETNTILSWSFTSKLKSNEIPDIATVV
Assay [11] in a line: anti-His antibody binders, primary screen, artefact control for SMM control protein annotation, biochemical, small-molecule microarray, 635 nm fluorescence (AID 1128).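 Further: score merges feature fluorescence with signal-to-noise for each printed compound spot.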 The following applies: anti-His Alexa647 antibody binding, higher = more signal.
Assay [12] deals with Human papillomavirus type 1a E7 protein (residues 1-88). Put plainly: HPV1a E7 small-molecule binders, primary screen, biochemical, small-molecule microarray, residues 1-88, 635 nm (AID 1129). The following applies: small-molecule microarray binding, fluorescence 635 nm; higher = more signal.
The target in assay [13] is Focal adhesion kinase 1 (Homo sapiens) (UniProt Q05397). Briefly: small-molecule microarray binders of FAK, primary screen, biochemical, 635/667 nm fluorescence, BSA, DTT (AID 1130).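 Further: composite of spot emission at 667 nm and signal to noise over triplicate slides.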 As to conditions: PTK2 binding, 635 nm fluorescence, higher = more signal.
Sequence of Focal adhesion kinase 1 (Homo sapiens) (Q05397 whole entry, looked up): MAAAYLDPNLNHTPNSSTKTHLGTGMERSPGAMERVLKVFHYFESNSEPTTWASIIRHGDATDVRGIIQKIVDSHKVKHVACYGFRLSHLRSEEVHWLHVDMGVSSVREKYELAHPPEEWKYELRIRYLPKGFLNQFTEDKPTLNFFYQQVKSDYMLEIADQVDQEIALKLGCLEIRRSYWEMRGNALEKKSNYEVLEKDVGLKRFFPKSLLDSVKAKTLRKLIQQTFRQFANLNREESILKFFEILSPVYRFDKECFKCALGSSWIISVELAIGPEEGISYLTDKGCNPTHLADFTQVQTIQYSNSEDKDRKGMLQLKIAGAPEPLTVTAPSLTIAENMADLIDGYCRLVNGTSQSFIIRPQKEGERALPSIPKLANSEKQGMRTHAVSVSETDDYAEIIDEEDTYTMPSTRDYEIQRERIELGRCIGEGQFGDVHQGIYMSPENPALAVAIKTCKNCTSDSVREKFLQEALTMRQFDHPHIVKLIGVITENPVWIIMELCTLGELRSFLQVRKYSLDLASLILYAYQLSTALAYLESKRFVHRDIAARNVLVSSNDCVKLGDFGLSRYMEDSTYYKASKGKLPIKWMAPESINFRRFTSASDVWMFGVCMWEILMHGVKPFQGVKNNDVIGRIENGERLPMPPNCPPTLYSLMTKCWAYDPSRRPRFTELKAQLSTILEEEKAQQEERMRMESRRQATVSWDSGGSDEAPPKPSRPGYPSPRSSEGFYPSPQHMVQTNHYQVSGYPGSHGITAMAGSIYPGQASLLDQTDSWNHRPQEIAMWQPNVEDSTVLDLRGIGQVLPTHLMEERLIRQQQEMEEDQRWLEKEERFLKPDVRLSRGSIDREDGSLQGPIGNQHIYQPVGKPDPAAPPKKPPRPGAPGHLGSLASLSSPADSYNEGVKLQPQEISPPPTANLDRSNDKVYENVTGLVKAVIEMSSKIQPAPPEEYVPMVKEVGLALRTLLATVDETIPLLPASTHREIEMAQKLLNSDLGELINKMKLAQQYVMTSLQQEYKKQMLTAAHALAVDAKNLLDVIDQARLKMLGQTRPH
For assay [14], the system named is Fibrinogen (Alexa647-labelled). Put plainly: fibrinogen binders on compound microarrays, profiling panel, artefact control for SMM control-protein annotation, biochemical, small-molecule microarray, 635/667 nm fluorescence (AID 1131).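 Further: z-score merges 667 nm fluorescence with per-spot signal-to-noise over triplicate slides.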 The following applies: fibrinogen-A647 binding fluorescence, higher = more signal.
In assay [15] the target is Follistatin (Homo sapiens) (UniProt P19883). Put plainly: follistatin binders on small-molecule microarrays, primary screen, biochemical, small-molecule microarray, 635/667 nm fluorescence (AID 1132). The following applies: FST binding, 635 nm fluorescence, higher = more signal.
Sequence of Follistatin (Homo sapiens) (P19883 whole entry, looked up): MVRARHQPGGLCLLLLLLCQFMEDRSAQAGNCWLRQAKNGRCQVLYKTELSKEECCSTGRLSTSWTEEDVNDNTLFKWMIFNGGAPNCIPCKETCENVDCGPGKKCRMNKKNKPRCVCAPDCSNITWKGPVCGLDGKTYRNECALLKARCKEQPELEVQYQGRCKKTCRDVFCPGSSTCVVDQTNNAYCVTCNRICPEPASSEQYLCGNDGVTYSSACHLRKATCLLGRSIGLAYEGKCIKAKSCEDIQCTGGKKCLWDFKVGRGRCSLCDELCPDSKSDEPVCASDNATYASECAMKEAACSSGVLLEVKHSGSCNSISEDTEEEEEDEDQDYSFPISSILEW
For assay [16], the target named is Fibroblast growth factor 2 (Homo sapiens) (UniProt P09038). Briefly: FGF2 binders on small-molecule microarrays, primary screen, biochemical, small-molecule microarray, 635/667 nm fluorescence (AID 1133). The following applies: small-molecule microarray binding, FGF2, fluorescence 635/667; higher = more signal.
Sequence of Fibroblast growth factor 2 (Homo sapiens) (P09038 whole entry, looked up): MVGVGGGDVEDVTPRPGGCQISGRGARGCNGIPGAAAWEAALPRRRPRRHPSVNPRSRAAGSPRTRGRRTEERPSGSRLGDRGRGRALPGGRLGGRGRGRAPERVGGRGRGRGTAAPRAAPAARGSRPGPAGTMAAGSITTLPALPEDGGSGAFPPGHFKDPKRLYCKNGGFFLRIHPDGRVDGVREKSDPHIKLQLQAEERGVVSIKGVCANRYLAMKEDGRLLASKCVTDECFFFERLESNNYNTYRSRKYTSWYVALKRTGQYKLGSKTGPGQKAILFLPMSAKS
The nature of assay [17]: mitochondrial membrane potential change in A549 cells, profiling panel, cell-based, JC-1 fluorescence, basal, 24 h, 100 nL (AID 1138).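 Further: A549 lung adenocarcinoma cells under basal conditions with no added stimulus; test concentration not given here.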 The following applies: higher = more signal.
Assay [18] has as its system Lefty1. Briefly: Lefty1 binders on small-molecule microarrays, primary screen, biochemical, small-molecule microarray, 635/667 nm fluorescence (AID 1139). As to conditions: small-molecule microarray binding, fluorescence 635/667; higher = more signal.
Assay [19] deals with wheat germ agglutinin (Triticum aestivum), Alexa647-labelled. Put plainly: wheat germ agglutinin binders on compound microarrays, profiling panel, artefact control for SMM control-protein annotation, biochemical, small-molecule microarray, 635/667 nm fluorescence (AID 1140).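 Further: score merges 667 nm feature emission with signal to noise over triplicate slides.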 As to conditions: WGA-A647 binding, 635 nm fluorescence, higher = more signal.
Assay [20] concerns the target Luciferin 4-monooxygenase (Photinus pyralis) (UniProt P08659). Put plainly: firefly luciferase enzyme inhibitors, primary screen, biochemical, luminescence, purified enzyme, 2006 set (AID 1141).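 Further: cell-free assay with purified firefly luciferase at 100 ng per well in PBS; test concentration not given here.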 As to conditions: SteadyGlo luminescence, 30 min, higher = more signal, called active from +8 up or from −8 down.

Calls of active or inactive are those of the source.

Sequence of Luciferin 4-monooxygenase (Photinus pyralis) (P08659 whole entry, looked up): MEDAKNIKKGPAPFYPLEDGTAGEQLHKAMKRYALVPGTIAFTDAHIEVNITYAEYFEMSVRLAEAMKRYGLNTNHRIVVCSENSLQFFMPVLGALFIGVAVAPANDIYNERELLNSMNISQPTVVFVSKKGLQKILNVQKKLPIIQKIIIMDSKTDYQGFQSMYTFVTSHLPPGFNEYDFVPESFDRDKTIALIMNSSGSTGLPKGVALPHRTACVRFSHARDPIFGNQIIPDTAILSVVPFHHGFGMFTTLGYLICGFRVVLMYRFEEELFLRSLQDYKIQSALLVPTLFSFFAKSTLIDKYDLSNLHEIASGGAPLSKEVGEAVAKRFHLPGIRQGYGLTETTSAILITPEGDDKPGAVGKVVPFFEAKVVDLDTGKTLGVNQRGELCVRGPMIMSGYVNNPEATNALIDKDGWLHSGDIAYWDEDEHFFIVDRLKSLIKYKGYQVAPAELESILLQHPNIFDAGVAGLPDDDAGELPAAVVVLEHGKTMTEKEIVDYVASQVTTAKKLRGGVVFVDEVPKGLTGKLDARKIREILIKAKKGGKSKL

As to `CC(C)N1CC=CC23O[C@@H]4C=CCOC(=O)[C@@H]4[C@H]2C(=O)N(CCCO)[C@@H]3C1=O` (stereo not given in full), the composite z-score in assay [1] was 1.05; in [3] it was -0.145; in assay [4], -0.118; in assay [5], 0.863; in [6] it was 2.76; in [7] it was 0.633. Further, the composite z-score in assay [8] is 0.234; in assay [9], -0.73; in assay [10] it was 0.234; in assay [11], 1.59; in assay [12], 0.672; in assay [13], 1.01. The composite z-score in assay [14] was -1.14; in assay [15], -0.0511; in assay [16] it was -0.849; in [18], -0.133; in [19] it was -0.17. For the same compound, in assay [2], the composite Z-score is 2.17 (inactive). Moreover, the figures for the z-score in assay [17] and in assay [20] were -0.384 and -3.85 (inactive), respectively.

Turning to `CCOC(=O)C[C@H]1[C@H](OC(=O)c2ccc(C(=O)c3ccccc3)cc2)[C@@H](NC(=O)Cc2ccc(OC)cc2)c2cc(OCCCO)ccc2N1C(=O)c1ccccc1`, the composite z-score in [1] is 0.585; in [3], 0.0203; in assay [4], -0.0877; in assay [5], 0.188; in [6], 0.409; in [7], -0.0137. Also, the composite z-score in assay [8] was 0.428; in assay [9] it was -0.0656; in assay [10] it was 0.278; in [11] it was 0.305; in [12], 0.498; in assay [13], 0.15. Besides, the composite z-score in [14] is 0.157; in assay [15], -0.17; in assay [16], 0.23; in assay [18], 0.162; in assay [19], -0.337. Besides, the composite Z-score in assay [2] is 0.324 (inactive). Moreover, the z-score was 1.14 in [17] and 0.449 (inactive) in [20].

In the case of `CC(CO)N1C(=O)[C@@H]2[C@H]3C(=O)OCC=C[C@H]3OC23C=CCN(Cc2ccccc2)C(=O)[C@@H]13` (stereo not given in full), the composite z-score in assay [1] was 0.407; in [3], -0.308; in [4], -0.22; in assay [5], 0.905; in assay [6] it was -0.851; in assay [7], -0.419. The composite z-score was -1.17 in assay [8]; -0.42 in assay [9]; -0.325 in assay [10]; 0.543 in [11]; -0.696 in assay [12]; 0.769 in [13]. Moreover, the composite z-score in [14] was -0.854; in [15] it was -0.139; in assay [16], -0.173; in [18], -0.279; in [19], 0.22. Also, the composite Z-score in assay [2] was -0.106 (inactive). Besides, the z-score in assay [17] was -0.376; in assay [20], -3.05 (inactive).

On to `CC1CC/C=C\[C@H]2OC34C=CCN(C(C)C)C(=O)[C@H]3N(CCCCCCO)C(=O)[C@@H]4C2C(=O)O1` (stereo not given in full), for which the composite z-score was -0.0272 in assay [1]; -0.268 in [3]; -0.145 in [4]; 0.889 in assay [5]; -0.63 in assay [6]; -0.0532 in assay [7]. Besides, the composite z-score was -1.83 in [8]; -0.607 in assay [9]; -0.594 in assay [10]; -0.641 in assay [11]; -1.09 in assay [12]; -0.278 in assay [13]. For the same compound, the composite z-score in assay [14] is -1.25; in assay [15], -0.583; in [16], -1.09; in assay [18], -0.547; in assay [19], -0.451. For the same compound, the composite Z-score in [2] is -0.416 (inactive). For the same compound, the figures for the z-score in [17] and in assay [20] were 0.378 and -3.19 (inactive), respectively.

`CN(C)C(=O)C1N=C(c2ccc(OCCCO)cc2)N(c2ccccc2)O1` (stereo not given): the composite z-score in [1] was 0.0877; in assay [3] it was 0.147; in assay [4] it was 0.0674; in assay [5], 0.846; in assay [6], 1.15; in assay [7], 0.502. Also, the composite z-score in assay [8] was 1.32; in assay [9] it was 0.267; in [10] it was 0.988; in [11], 1.33; in [12], 1.13; in assay [13], 0.268. Further, the composite z-score in assay [14] was found to be 0.598; in assay [15] it was 1.35; in assay [16], 1.8; in [18], 1.29; in [19] it was 0.586. Also, the composite Z-score in [2] was 0.794 (inactive). For the same compound, the z-score in assay [17] is 0.936; in [20], -14.9 (active).
